# In the supplement of paper PMC13380429:
# Values without a mark were called inactive.
# System: Vero E6 infected with SARS-CoV-2
# Test: inhibition of SARS-CoV-2 cytopathic effect; higher = more antiviral protection, active = above 15
# Conditions: 48 h
Structure (SMILES),inhibition of SARS-CoV-2 cytopathic effect (1 nM) [%],inhibition of SARS-CoV-2 cytopathic effect (8.33 nM) [%],inhibition of SARS-CoV-2 cytopathic effect (100 nM) [%],inhibition of SARS-CoV-2 cytopathic effect (833.33 nM) [%],inhibition of SARS-CoV-2 cytopathic effect (10000 nM)
CCN(CC)CCNC(=O)c1c(C)[nH]c(/C=C2\C(=O)Nc3ccc(F)cc32)c1C [sunitinib],0.55,-1.31,2.08,-2.15,30.3% (active)
c1cnc(NCc2ccc(CNc3ncccn3)cc2)nc1,-2.38,-1.7,-0.65,-1.46,-0.62%
CC(C)c1cc(-c2n[nH]c(=O)n2-c2ccc3c(ccn3C)c2)c(O)cc1O [ganetespib],-2.33,-3.79,-1.43,-1.16,-7.9%
CCC(C(=O)O)c1ccc(CC(C)C)cc1 (stereo not given) [butibufen],-2.32,-1,1.35,2.34,-0.15%
Cc1cc(C)c(CNC(=O)c2cc(-c3ccc(CN4CCOCC4)cc3)cc3c2cnn3C2CCCC2)c(=O)[nH]1,-0.23,1.2,1.14,-1.29,-1.46%
O=C(O)[C@H](CC(=O)N1C[C@H]2CCCC[C@H]2C1)Cc1ccccc1 [mitiglinide],-0.3,-1.42,-1.04,-1.17,1.67%
COc1nccc(-c2c(-c3ccc(F)cc3)ncn2C2CCNCC2)n1,-7.74,0.83,-2.49,-2.73,7.05%
